Compounds with a hit are over-represented: about 12% of the library has one in this group of screens.
BAZ2B inh = BAZ2B (human) inhibition | Potency, µM (highest dose often 114 µM), actives largely listed as inhibitors | 360,000 tested, 4.4% active | AlphaScreen BAZ2B-H3K14Ac peptide displacement | Q9UIF8; further: nearly all actives have a fitted effect of over 60% in size
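BAZ2B (50 nM) with biotin-H3(5-23)K14Ac peptide (50 nM) in PBS pH 7.4, 0.01% Tween-20, preformed 30 min, then compound 30 min at room temperature; top concentration 110uM. AlphaScreen streptavidin donor/nickel chelate acceptor beads (10 ug/mL final), 20 min dark, signal read.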
JMJD2A Tudor = inhibitors of human JMJD2A Tudor domain. 390,000 tested, 4.4% active. AlphaScreen JMJD2A-Tudor / H3K4me3 peptide binding. Potency, µM (top dose mostly 114 µM), usual class: inhibitors; further: nearly all actives have a fitted effect of over 50% in size
Target sequence (O75164 whole entry, looked up, the tested form may be a part): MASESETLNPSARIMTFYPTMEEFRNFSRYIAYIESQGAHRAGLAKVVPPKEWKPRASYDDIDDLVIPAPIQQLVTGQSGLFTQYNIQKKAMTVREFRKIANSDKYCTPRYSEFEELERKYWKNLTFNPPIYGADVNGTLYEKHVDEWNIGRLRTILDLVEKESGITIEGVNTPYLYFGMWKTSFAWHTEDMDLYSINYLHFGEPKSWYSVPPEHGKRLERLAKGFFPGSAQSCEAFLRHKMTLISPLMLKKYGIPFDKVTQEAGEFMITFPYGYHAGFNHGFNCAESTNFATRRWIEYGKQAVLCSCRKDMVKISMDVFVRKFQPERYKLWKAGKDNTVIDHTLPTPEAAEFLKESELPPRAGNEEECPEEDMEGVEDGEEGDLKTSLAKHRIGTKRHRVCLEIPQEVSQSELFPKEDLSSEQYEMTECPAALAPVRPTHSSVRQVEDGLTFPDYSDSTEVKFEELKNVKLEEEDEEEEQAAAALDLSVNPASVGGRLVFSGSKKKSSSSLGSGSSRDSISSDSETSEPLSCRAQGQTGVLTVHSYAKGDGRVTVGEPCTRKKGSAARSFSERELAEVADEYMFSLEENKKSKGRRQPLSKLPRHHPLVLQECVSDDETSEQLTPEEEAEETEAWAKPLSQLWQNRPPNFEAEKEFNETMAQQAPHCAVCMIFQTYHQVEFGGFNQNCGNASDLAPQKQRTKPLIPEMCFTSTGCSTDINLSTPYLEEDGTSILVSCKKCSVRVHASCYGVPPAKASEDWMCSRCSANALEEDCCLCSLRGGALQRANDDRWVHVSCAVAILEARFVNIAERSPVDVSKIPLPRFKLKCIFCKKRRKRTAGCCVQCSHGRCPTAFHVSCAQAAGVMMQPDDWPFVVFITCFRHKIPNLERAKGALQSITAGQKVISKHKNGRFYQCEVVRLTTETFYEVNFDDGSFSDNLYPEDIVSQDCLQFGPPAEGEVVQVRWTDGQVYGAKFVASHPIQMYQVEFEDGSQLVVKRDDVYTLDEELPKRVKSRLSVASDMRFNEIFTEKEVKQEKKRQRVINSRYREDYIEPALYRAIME
HP1b chromo inh = inhibitors of HP1-beta chromodomain binding to methylated histone tails; AlphaScreen HP1-beta / biotin-H3K9me3 peptide binding; P83916; AID 540317; 390,000 tested, 0.56% active; Potency, µM (doses to about 114 µM), most hits filed as inhibitors; further: nearly all actives have a fitted effect of over 70% in size
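AlphaScreen: HP1-beta (50 nM) preformed 30 min with biotin-H3(1-18)K9me3 peptide (50 nM) in PBS pH 7.4, 0.01% Tween-20. Compound added for 30 min at RT, then streptavidin donor/nickel chelate acceptor beads (10 ug/mL) for 30 min.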
Sfp inh = inhibitors of Bacillus subtilis Sfp phosphopantetheinyl transferase | Q9F4F7 | Potency, µM, actives largely listed as inhibitors | AID 1490 | Biochemical Sfp PPTase activity, qHTS | 310,000 tested, 3.5% active;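 further: the enzyme is Sfp with the accession as filed and its product quenches rhodamine fluorescence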
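Reaction rates are the 30-min fluorescence difference (ex 525, em 598 nm) in wells containing 15 nM Sfp, 5 uM rhodamine-CoA and 12.5 uM BHQ-2-YbbR at pH 7.6 with 10 mM MgCl2.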
G9a inh = inhibitors of human histone lysine methyltransferase G9a; G9a H3K9 monomethylation, AlphaScreen, 2 h; Potency, µM (titrated, usually from 102 µM), actives largely listed as inhibitors; 350,000 tested, 8.8% active; AID 504332; further: nearly all actives have a fitted effect of over 75% in size
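Compounds were preincubated with 20 nM G9a for 15 min, after which biotinylated H3K9 peptide (500 nM) and SAM (20 uM) started a 2 h room-temperature reaction. Monomethylated product was quantified by antibody-based AlphaScreen chemiluminescence.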
Of the large screens only hits and unclear results are named; the others gave an inactive call. The call rests on the fitted dose curve; in most records, active means well fitted curve in the direction sought with a large enough effect; inconclusive means small, poorly fitted or top-dose-only effect, or another doubt; inactive means no such curve, though single readings can be large; an effect the other way counts as inactive or inconclusive.

O=C(Nc1cccc(-c2cccc(Cl)c2)c1)C1CCN(Cc2ccccn2)CC1	G9a inh 44.7µM
CCn1c(O)c(N=NC(=O)CNc2ccc(C)cc2)c2ccccc21	BAZ2B inh 31.6µM, JMJD2A Tudor 56.2µM, HP1b chromo inh inconclusive, G9a inh inconclusive
Cc1cccc(C(=O)Nc2sc3c(c2C(=O)O)CCCC3)c1	JMJD2A Tudor inconclusive, HP1b chromo inh inconclusive, G9a inh inconclusive
COc1cccc(/C=N/NC(=O)CCn2c3ccccc3c3ccccc32)c1	G9a inh 17.8µM
Cc1ccc(S(=O)(=O)N(C)Cc2nc(-c3ccccc3)oc2C)cc1	BAZ2B inh inconclusive, G9a inh inconclusive (no result: Sfp inh)
COc1ccc(-c2cc(-c3ccco3)[nH]c(=O)c2C#N)cc1	BAZ2B inh 56.2µM, JMJD2A Tudor inconclusive, Sfp inh 50.1µM (no result: G9a inh)
CCOC(=O)C1=C(COC(=O)CCOc2ccccc2)NC(=O)NC1C (centres undefined)	JMJD2A Tudor 100µM (no result: Sfp inh)
CCCn1c(SCC(O)c2cccc(OC)c2)nc2ccccc21 (centres undefined)	none (no result: Sfp inh)
CC(C)N(CCNC(=O)C1CCCN(c2ncnc3c2nc2n3CCCCC2)C1)Cc1ccccc1 (centres undefined)	none
CNC(=O)C1CCC(Cn2c(=O)c3sccc3n(CC(=O)N3CCCC3)c2=O)CC1 (centres undefined)	none (no result: Sfp inh)
COc1ccc(OC)c(NC(=O)Cn2c(=O)cc(-c3ccccc3)c3c(C)nn(C)c32)c1	JMJD2A Tudor inconclusive (no result: Sfp inh)
c1ccc(C2=NNC(c3ccccn3)=NN2)nc1	BAZ2B inh 2.8µM, JMJD2A Tudor 7.1µM, Sfp inh 13µM, G9a inh 32µM
COc1ccc(CNC(=O)C2C3C=CC4(CN(Cc5cccnc5)C(=O)C24)O3)cc1 (centres undefined)	none
Clc1ccc(-n2cnc3c(Cl)ncnc32)cc1Cl	none (no result: BAZ2B inh, Sfp inh, G9a inh)
CCCN1/C(=C(\C#N)C2=NS(=O)(=O)c3ccccc32)N(C)c2ccccc21	none (no result: BAZ2B inh, Sfp inh, G9a inh)
COCCNc1nc(C)nc2c1nc(-c1ccccc1)n2CC1CCN(C)CC1	none (no result: BAZ2B inh, JMJD2A Tudor, HP1b chromo inh, G9a inh)
CCN(CC)CCN(CC)Cc1ccccc1Br	G9a inh 50µM
Cc1nc([N+](=O)[O-])c(C(=O)OCc2ccccc2F)n1C	G9a inh inconclusive
CN(C)c1ccc(O)c2c1CC1CC3[C@@H](N(C)C)C(=O)C(C(N)=O)=C(O)[C@]3(O)C(=O)C1=C2O (some centres undefined)	BAZ2B inh 3.5µM, G9a inh 10µM
CN1c2ccc(Cl)cc2-c2nc(SCC(=O)NCc3ccc(F)cc3)ncc2S1(=O)=O	none (no result: Sfp inh)
CC1(C)C(=O)Nc2ccccc2N1C(=O)COC(=O)c1cccc(O)c1	JMJD2A Tudor inconclusive (no result: BAZ2B inh, Sfp inh, G9a inh)
Cc1cc(I)ccc1Nc1c(C(=O)NOCC2CC2)cc(F)c(F)c1F	none (no result: BAZ2B inh, JMJD2A Tudor, HP1b chromo inh, G9a inh)
Oc1cccc(/C=N/NC(=S)Nc2cccnc2)c1O	BAZ2B inh 5.6µM, JMJD2A Tudor 20µM, Sfp inh inconclusive, G9a inh 11µM
CCCNC(=O)OC[C@@H]1O[C@H](CCON=C(C)C)C=C[C@@H]1Oc1ccc(OC)cc1	none (no result: BAZ2B inh, JMJD2A Tudor, HP1b chromo inh, G9a inh)
CN(C(=O)CSc1nc2ccccc2s1)c1c(N)n(Cc2ccccc2)c(=O)[nH]c1=O	G9a inh 25.1µM
C=CCn1c(SCC(=O)c2ccc(O)c(O)c2)nnc1-c1cccnc1	BAZ2B inh 35µM, HP1b chromo inh 25µM, Sfp inh inconclusive (no result: G9a inh)
N#CCCCC1(CCCC#N)OCCO1	none (no result: BAZ2B inh, Sfp inh, G9a inh)
O=C(C1COc2ccccc2O1)N1CCCC1 (centres undefined)	none
Cc1ccc(C)c(Nc2nc(N)c3ccccc3n2)c1	G9a inh 50.1µM
COc1ccc(NC(=S)Nc2ccc3nc(C)c(C)nc3c2)cc1	G9a inh 45µM
O=C(NCc1ccc(Cl)cc1)c1ncn[nH]1	BAZ2B inh 79.4µM
O=C1NCCN1Cc1ccccc1	none
Cn1c(N)cc(=O)[nH]c1=S	JMJD2A Tudor inconclusive (no result: BAZ2B inh, Sfp inh, G9a inh)
OC[C@H]1OC(Nc2ccc(N=Nc3ccccc3)cc2)[C@@H](O)[C@@H](O)[C@@H]1O (some centres undefined)	BAZ2B inh inconclusive (no result: G9a inh)
CN(C)c1ccc(NS(=O)(=O)c2cccc(Cl)c2)cc1	BAZ2B inh 45µM, JMJD2A Tudor 32µM, HP1b chromo inh inconclusive, G9a inh inconclusive
Cc1nn(-c2ccccc2)nc1C(=O)c1c(C)[nH]n(-c2ccccc2)c1=O	none (no result: G9a inh)
CCOC(=O)Cc1c(C)nc(N)[nH]c1=O	none
CCC(C)NC(=O)CN1C(=O)NC2NC(=O)NC21 (centres undefined)	none
CCN(CC)S(=O)(=O)c1cccc(-c2nnc(SCC(=O)NC)n2N)c1	none
Cc1cc(C(=O)OCC(=O)NC2CCCCC2)c(C)o1	BAZ2B inh inconclusive
O=C(COCc1cc(-c2ccc(F)cc2)on1)Nc1cc(Cl)ccc1O	none (no result: Sfp inh)
BrC(=C\c1ccccc1)/C=N/N1CCN(c2ccccc2)CC1	BAZ2B inh inconclusive, Sfp inh 45µM, G9a inh 20µM
COc1cccc(CN(C)C(=O)CN2C(=O)NC(c3ccccc3)(c3ccccc3)C2=O)c1OC	none (no result: Sfp inh)
O=C(CNC(=O)c1ccc(Br)o1)NCc1cccc(Cl)c1	Sfp inh 89.1µM (no result: G9a inh)
CCOc1ccccc1NC(=O)Cn1c(=O)n(Cc2ccco2)c(=O)c2ccc(C(=O)NC3CCCC3)cc21	none (no result: BAZ2B inh, Sfp inh)
COc1ccccc1CNc1ccnc(-c2ccccc2OC)n1	Sfp inh 79µM (no result: BAZ2B inh, JMJD2A Tudor, HP1b chromo inh)
CCN(CC)CCN1C(=O)C(=O)/C(=C(/O)c2ccncc2)C1c1ccccc1F (centres undefined)	G9a inh 79µM
Cc1ccc(N2NC(=O)/C(=C/c3ccc(-c4ccc(Cl)c(C(=O)O)c4)o3)C2=O)cc1	BAZ2B inh inconclusive, JMJD2A Tudor inconclusive, G9a inh 44.7µM
O=C(COC(=O)/C=C/c1cccs1)Nc1nc(-c2cccc(Br)c2)cs1	none
S=c1cn[nH]c2ccccc12	JMJD2A Tudor 4.47µM, HP1b chromo inh 89.1µM (no result: BAZ2B inh, Sfp inh, G9a inh)
O=c1cc(CO)oc(CN2CCCC2)c1O	BAZ2B inh inconclusive, JMJD2A Tudor 89µM, G9a inh 45µM
CCOc1ccc(S(=O)(=O)NN=C(C)c2cccnc2)cc1	none (no result: BAZ2B inh, Sfp inh, G9a inh)
CCC1CCCCN1CCCNC(=O)c1c(O)nc2ccccn2c1=O (centres undefined)	G9a inh 79µM
Oc1ccc(Cl)cc1C1=NNC(c2cccs2)C1 (centres undefined)	G9a inh 50µM
O=C(/C=C/c1cccc([N+](=O)[O-])c1)N1CCN(S(=O)(=O)c2cccs2)CC1	BAZ2B inh inconclusive
CCCN1C(=O)/C(=C/c2ccc(N3CCOCC3)cc2)NC1=S	none

Screening results (PubChem BioAssay)
